# Test results reported in PubChem BioAssay (NCATS).
# Unmarked numbers belong to inactive results. Results filed as inconclusive are left out. The source made the active and inactive calls. Unless noted, calls follow the shape of the dose curve; as a rule, active = well fitted curve in the direction sought with a large enough effect; inconclusive = small, poorly fitted or top-dose-only effect, or another doubt; inactive = no such curve, though single readings can be large; an effect the other way counts as inactive or inconclusive.
# Legend:
# [1] = molecular target: Cytochrome P450 3A4 (Homo sapiens) (UniProt P08684); assay: qHTS Assay for Activators of Cytochrome P450 3A4 (AID 885); also: nearly all actives have a fitted effect of over 65% in size
# Cytochrome P450 3A4 (Homo sapiens), sequence (P08684 whole entry, looked up): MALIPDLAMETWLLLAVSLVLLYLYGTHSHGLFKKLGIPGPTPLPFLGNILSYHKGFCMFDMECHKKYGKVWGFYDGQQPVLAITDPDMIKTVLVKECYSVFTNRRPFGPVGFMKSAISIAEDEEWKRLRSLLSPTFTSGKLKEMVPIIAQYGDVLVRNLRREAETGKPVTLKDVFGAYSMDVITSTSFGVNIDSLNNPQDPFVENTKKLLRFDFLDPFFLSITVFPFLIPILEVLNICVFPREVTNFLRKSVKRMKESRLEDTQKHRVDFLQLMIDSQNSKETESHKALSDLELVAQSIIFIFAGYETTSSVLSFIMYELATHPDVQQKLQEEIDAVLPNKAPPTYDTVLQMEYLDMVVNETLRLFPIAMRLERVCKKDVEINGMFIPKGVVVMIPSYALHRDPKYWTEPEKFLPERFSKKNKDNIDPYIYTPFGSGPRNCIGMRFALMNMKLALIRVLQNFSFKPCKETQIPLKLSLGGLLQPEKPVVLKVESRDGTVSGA
# How it was run: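 Activators are scored by enhanced luminescence from CYP3A4 conversion of luciferin-PPXE (25uM, equal to KM) to luciferin, after 60 min at RT with an NADPH-regenerating system.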
# [2] = molecular target: Cytochrome P450 3A4 (Homo sapiens) (UniProt P08684); assay: qHTS Assay for Inhibitors and Substrates of Cytochrome P450 3A4 (AID 884); also: nearly all actives have a fitted effect of over 50% in size; also: potency is read from the fitted curve at half-maximal effect; as to activity change, negative = inhibition: series mostly up to about 57 µM; % is scaled to controls: 0 for no effect and ±100 for the full control effect
# How it was run: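 Luminescent readout of luciferin produced by CYP3A4 (20 nM) dealkylation of Luciferin-PPXE, 25 uM (its KM). NADPH-driven reaction ran 60 min at RT after 10 min compound preincubation; data scaled to 57 uM ketoconazole as 100% inhibition.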
# [3] = qHTS Assay for Identification of Small Molecule Agonists for Hypoxia Response Element Signaling Pathway (AID 914; active = well fitted activation curve with a large enough effect in the signal ratio, with a control signal flat, not every such curve was filed as active; the % refers to the signal ratio; also: % of control where 0% means no effect); details: ME-180 (cervical carcinoma) HRE-bla reporter, beta-lactamase ratio, CoCl2, 17 h; hits give high values
# How it was run: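 Compounds in a titration series were added to ME-180 reporter cells alongside an EC50 level of CoCl2. After 17 hours, beta-lactamase activity was read as the 460nm/530nm emission ratio of CCF4, giving AC50 values.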
# [4] = molecular target: Cytochrome P450 2D6 (Homo sapiens) (UniProt P10635); assay: qHTS Assay for Inhibitors and Substrates of Cytochrome P450 2D6 (AID 891); also: nearly all actives have a fitted effect of over 60% in size; also: potency is read from the fitted curve at half-maximal effect;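 as to activity change, negative = inhibition: luciferin methyl ether substrate demethylated by CYP2D6 with NADPH regeneration; % is scaled to controls: 0 for no effect and ±100 for the full control effect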
# Cytochrome P450 2D6 (Homo sapiens), sequence (P10635 whole entry, looked up): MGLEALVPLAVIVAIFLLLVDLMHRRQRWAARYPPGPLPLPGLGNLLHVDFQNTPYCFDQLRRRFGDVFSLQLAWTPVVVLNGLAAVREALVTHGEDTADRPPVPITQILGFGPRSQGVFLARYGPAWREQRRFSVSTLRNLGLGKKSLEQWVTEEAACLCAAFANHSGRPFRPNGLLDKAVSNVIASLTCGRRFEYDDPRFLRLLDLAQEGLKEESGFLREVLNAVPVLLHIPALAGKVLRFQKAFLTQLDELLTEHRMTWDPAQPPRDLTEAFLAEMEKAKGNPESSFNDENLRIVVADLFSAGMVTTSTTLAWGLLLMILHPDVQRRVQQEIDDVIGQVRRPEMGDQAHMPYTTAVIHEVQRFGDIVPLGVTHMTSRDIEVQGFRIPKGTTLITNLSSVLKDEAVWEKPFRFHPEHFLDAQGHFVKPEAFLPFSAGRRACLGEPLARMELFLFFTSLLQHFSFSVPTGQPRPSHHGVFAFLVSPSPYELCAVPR
# How it was run: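 Luminescent read-out of luciferin formed by 5 nM human CYP2D6 demethylating 30 uM Luciferin-ME EGE (Km level) over 60 min at room temperature after NADPH regeneration addition. Data normalized to full inhibition by 1.43 uM quinidine.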
# [5] = molecular target: Cytochrome P450 2C19 (Homo sapiens) (UniProt P33261); assay: qHTS Assay for Inhibitors and Substrates of Cytochrome P450 2C19 (AID 899); also: nearly all actives have a fitted effect of over 60% in size; also: potency is read from the fitted curve at half-maximal effect
# Cytochrome P450 2C19 (Homo sapiens), sequence (P33261 whole entry, looked up): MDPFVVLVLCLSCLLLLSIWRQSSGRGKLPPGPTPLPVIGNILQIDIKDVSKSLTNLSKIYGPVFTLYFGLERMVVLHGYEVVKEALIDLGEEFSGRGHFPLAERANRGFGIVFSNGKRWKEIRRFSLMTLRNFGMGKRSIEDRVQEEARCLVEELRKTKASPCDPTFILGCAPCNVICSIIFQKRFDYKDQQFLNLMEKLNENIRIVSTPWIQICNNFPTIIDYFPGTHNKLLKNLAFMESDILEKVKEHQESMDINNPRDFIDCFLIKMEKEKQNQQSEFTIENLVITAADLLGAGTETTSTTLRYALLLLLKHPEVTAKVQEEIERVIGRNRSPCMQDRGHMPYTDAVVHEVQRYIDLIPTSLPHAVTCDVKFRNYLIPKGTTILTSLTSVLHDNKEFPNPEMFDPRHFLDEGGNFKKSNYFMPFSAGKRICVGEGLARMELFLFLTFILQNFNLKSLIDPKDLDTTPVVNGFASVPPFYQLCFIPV
# How it was run: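 Luminescent read-out of luciferin formed from Luciferin-H EGE (10uM, equal to KM). Enzyme 5nM in 50mM KPO4; compound added, 10 min at 37C, then NADPH regenerating system for 60 min at 37C. Full inhibition defined by 57uM ketoconazole.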
compound,measurement,setting,value
C#CCCCO/N=C1/C[C@@H](O)[C@@H](O)[C@@H]2[C@@H]3C(=O)N(C[C@@H]4CCCO4)C(=O)[C@H]3CC[C@@H]12,"activity change, positive = activation",[1],-39.4% [at 11.4 µM]
COC(=O)[C@@H]1C[C@H]2CC[C@H](O)C[C@H]2N1Cc1ccc(C)s1,Potency,[1],inactive
C#CCCCO/N=C1/C[C@@H](O)[C@@H](O)[C@@H]2[C@@H]3C(=O)N(C4CCCCC4)C(=O)[C@H]3CC[C@@H]12,Potency,[2],3.16 µM (active)
same,"activity change, positive = activation",[1],-78.4% [at 11.4 µM]
same,activation,[3],-13.1%
CC(=O)OCC1OC(C#Cc2ccc(C(C)(C)C)cc2)C=CC1OC(C)=O (stereo unspecified),"activity change, negative = inhibition",[2],-26.6% [at 11.4 µM]
same,Potency,[4],inactive
same,Potency,[5],inactive
COc1ccc(/C=C/C(=O)c2ccccc2O)cc1,"activity change, negative = inhibition",[2],-17.2% [at 11.4 µM]
same,Potency,[4],3.16 µM (active)
same,Potency,[5],1.26 µM (active)
COc1ccc(O[C@H]2C=C[C@@H](c3ccccc3)O[C@H]2COC(=O)CC/C(C)=N\O[C@@H](C)CN2CCCc3nc(C)c(C)cc32)cc1,Potency,[2],3.16 µM (active)
same,Potency,[4],3.16 µM (active)
same,Potency,[5],3.16 µM (active)
Cc1ccc(S(=O)(=O)N[C@H]2COC(=O)[C@@H](C)COC(=O)[C@H](C)NC(=O)C/C=C\[C@H]2C)cc1,"activity change, positive = activation",[1],-40.2% [at 11.4 µM]
CC(=O)OC[C@@H]1O[C@H](C/C=N\O[C@@H](C)CN2CCCCc3nc(C)c(C)cc32)C=C[C@@H]1OC(C)=O,"activity change, positive = activation",[1],-57.2% [at 11.4 µM]
same,Potency,[4],3.16 µM (active)
C#CCCCO/N=C1/[C@H]2O[C@@H]2[C@@H](O)[C@H]2[C@H]1CCn1c(=O)n([C@@H](CC)c3ccccc3)c(=O)n12,"activity change, positive = activation",[1],-55.5% [at 11.4 µM]
CO/N=C(\C)CCN1CCCCc2nc(C)c(C)cc21,"activity change, positive = activation",[1],-38.2% [at 11.4 µM]
same,Potency,[4],3.98 µM (active)
CC(C)CO/N=C1/C[C@@H](O)[C@@H](O)[C@@H]2[C@@H]3C(=O)N([C@@H](C)c4ccccc4)C(=O)[C@H]3CC[C@H]12,"activity change, positive = activation",[1],-46.1% [at 11.4 µM]
Cn1c(N)c(C(=O)COC(=O)c2cc(C3CC3)nc3ccccc23)c(=O)n(C)c1=O,Potency,[1],inactive
CCc1cc2c(nc1CC)CCN(CC/C(C)=N/OCC[C@@H]1C=C[C@H](OC(C)=O)[C@H](COC(C)=O)O1)C2,"activity change, positive = activation",[1],-32.1% [at 11.4 µM]
C[C@@H](c1ccccc1)N1C(=O)[C@H]2[C@H]3[C@H](O)[C@H](O)C/C(=N/OCc4ccccc4)[C@@H]3CC[C@@H]2C1=O,"activity change, positive = activation",[1],-50% [at 11.4 µM]
same,Potency,[4],inactive
CC(=O)OC[C@H]1O[C@@H](O/N=C(\C)CCN2CCCc3nc(C)c(C)cc32)[C@H](OC(C)=O)[C@@H](OC(C)=O)[C@H]1OC(C)=O,"activity change, positive = activation",[1],-36.5% [at 11.4 µM]
same,Potency,[4],3.16 µM (active)
O=C1[C@H]2[C@H]3[C@H](O)[C@H](O)C/C(=N/OC[C@@H](O)COCc4ccco4)[C@@H]3CC[C@@H]2C(=O)N1C1CCCCC1,"activity change, positive = activation",[1],-51.1% [at 11.4 µM]
CO[C@@H]1COC(=O)C/C=C\[C@@H](C)[C@H](OC)COC(=O)[C@H](COCc2ccccc2)NC(=O)C/C=C\[C@H]1C,"activity change, positive = activation",[1],-41.7% [at 11.4 µM]
CC(=O)OC[C@H]1O[C@@H](O/N=C(\C)CCN2CCc3nc(-c4ccccc4)c(-c4ccccc4)cc3C2)[C@H](OC(C)=O)[C@@H](OC(C)=O)[C@H]1OC(C)=O,"activity change, positive = activation",[1],-41.6% [at 11.4 µM]
same,Potency,[4],3.16 µM (active)
CCC1=C2CC[C@H]3C(=O)N(C)C(=O)[C@H]3[C@H]2[C@@]2(C)C(=O)N(CC(=O)OC)C(=O)N2C1=O,Potency,[1],inactive
CO[C@@H]1COC(=O)[C@@H](C)NC(=O)C/C=C\[C@@H](C)[C@H](NS(=O)(=O)c2ccc(C)cc2)COC(=O)[C@H](C)NC(=O)C/C=C\[C@H]1C,"activity change, positive = activation",[1],-53.2% [at 11.4 µM]
same,Potency,[4],inactive
O=C(N/N=C1/C[C@@H](O)[C@@H](O)[C@@H]2[C@H]3C(=O)N(c4ccc(F)cc4F)C(=O)[C@@H]3CC[C@H]12)OCc1ccccc1,"activity change, positive = activation",[1],-37% [at 11.4 µM]
COC(=O)[C@@H]1C[C@@H]2CC[C@@H](O)C[C@@H]2N1Cc1ccc(N2CCOCC2)cc1,Potency,[1],inactive
CC(=O)OC[C@H]1O[C@@H](O/N=C(\C)CCN2CCCCc3nc(C)c(C)cc32)[C@H](OC(C)=O)[C@@H](OC(C)=O)[C@H]1OC(C)=O,"activity change, positive = activation",[1],-53.9% [at 11.4 µM]
same,Potency,[4],3.98 µM (active)
COc1ccc(COC(=O)N/N=C2/C[C@@H](O)[C@@H](O)[C@@H]3[C@H]4C(=O)N(c5ccc(F)cc5F)C(=O)[C@@H]4CC[C@@H]23)cc1,"activity change, positive = activation",[1],-42.8% [at 11.4 µM]
C[C@@H]1/C=C\CC(=O)OC[C@H]2O[C@@H](C=C[C@@H]2O)[C@H](C)/C=C\CC(=O)OC1,"activity change, positive = activation",[1],-35.6% [at 11.4 µM]
same,Potency,[4],inactive
